# Over roughly 33,000 sequences, “e-score” has its median near -0.037; the highest 2% begin near 0.34. What follows is part of a selection rich in the highest values, with near analogues and random picks from the rest.
# Biological target: T1, GST-Rok (full length) (Bacillus subtilis subsp. subtilis str. …, UniProt O34857 1-191)
# T1 sequence: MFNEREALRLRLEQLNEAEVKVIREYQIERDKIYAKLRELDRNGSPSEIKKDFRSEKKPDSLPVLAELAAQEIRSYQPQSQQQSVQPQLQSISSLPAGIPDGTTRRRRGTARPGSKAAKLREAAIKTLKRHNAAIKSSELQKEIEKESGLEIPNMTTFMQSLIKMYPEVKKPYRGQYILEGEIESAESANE
# Test: protein binding microarray; Rok is a gene silencer of Bacillus subtilis; high values mean tight binding
# Details: protein: recombinant; tags: GST (pTH5325, pDEST15-Magic modified); dsDNA, one strand shown
# How it was run: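 Every oligonucleotide joins a 25-mer constant primer to a 35-mer variable part drawn from a de Bruijn sequence of order 10, so each non-palindromic 8-mer appears at least 32 times and each palindromic 8-mer 16 times. The preference for every 8-mer is reported as a unitless, rank-based enrichment score (E-score). This score spans 0.5 for the most favored 8-mer to −0.5 for the most disfavored.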
row,Sequence,binding signal
1,CATACATG,0.143 E-score
2,TCCAGTCA,-0.0213 E-score
3,CGCCCAAC,-0.14 E-score
4,ACAGTACG,0.142 E-score
5,CAATTATC,0.2 E-score
6,CTAGGTGA,-0.041 E-score
7,CTGGAAAG,-0.166 E-score
8,CTGCAATA,0.13 E-score
9,ATTTTCTA,0.397 E-score
10,AGATAGCG,0.22 E-score
11,CCGGCAGC,-0.14 E-score
12,GATAGACA,-0.0476 E-score
13,AGTATTAC,0.26 E-score
14,ATGTTATC,0.206 E-score
15,CAAGAAAA,-0.0182 E-score
16,GATGTACA,0.282 E-score
17,CGATCTAG,0.214 E-score
18,AATCAATG,0.0424 E-score
19,GATATATA,0.365 E-score
20,AGAAACTA,0.412 E-score
21,GAAACTAC,0.469 E-score
22,AATATTTA,0.325 E-score
23,AGTTCTAT,0.213 E-score
24,GTTGATCA,-0.00765 E-score
25,ATAATAAT,0.372 E-score

row,Sequence,binding signal
1,CATATGAA,0.0706 E-score
2,AACGGCGC,-0.0478 E-score
3,CAATTGTC,-0.0649 E-score
4,GAAAAATA,0.279 E-score
5,AACTTCAT,0.0811 E-score
6,GTTCTACA,0.265 E-score
7,GAACTGAA,-0.118 E-score
8,GAATTGTA,0.254 E-score
9,ACGCCAAT,-0.0858 E-score
10,AATTGTGG,-0.0645 E-score
11,ACTTACTA,0.306 E-score
12,CATATAAG,0.119 E-score
13,AGAAAATA,0.328 E-score
14,ACTAGAAC,0.296 E-score
15,GCTCGAAC,-0.0353 E-score
16,AACTTAAG,0.0622 E-score
17,ACGGTATA,0.252 E-score
18,CATAATAA,0.252 E-score
19,AGCTGCCT,-0.125 E-score
20,CTAATCGA,0.122 E-score
21,CGGGTACA,0.154 E-score
22,ACTAATTA,0.438 E-score
23,AGATTCAA,0.0974 E-score
24,AGTAGTAG,0.349 E-score
25,ATCTAGTC,0.297 E-score

row,Sequence,binding signal
1,CCTCACAG,-0.0675 E-score
2,CAGTGGTA,0.258 E-score
3,ACGTAAAG,0.0236 E-score
4,CTGACCAC,-0.141 E-score
5,AACTACTA,0.474 E-score
6,GACTAAAA,0.123 E-score
7,AGCTATAG,0.283 E-score
8,TATATTGA,0.278 E-score
9,CTACCTAA,0.22 E-score
10,GCAAAAAC,0.0325 E-score
11,GGATTGAC,-0.0238 E-score
12,CAGTAGTC,-0.166 E-score
13,TCCAGAAA,-0.00865 E-score
14,ACGCGGCA,-0.129 E-score
15,CCAGTATA,0.235 E-score
16,AAATCTAT,0.315 E-score
17,ATTATTTA,0.406 E-score
18,CGTTACTC,-0.0623 E-score
19,CAACTTTC,0.15 E-score
20,AATATAAA,0.266 E-score
21,ACATTCTC,0.0677 E-score
22,GCTACAGC,0.0848 E-score
23,AGATCTAG,0.167 E-score
24,AAATTACC,0.347 E-score
25,CTAATGAA,0.0765 E-score

row,Sequence,binding signal
1,TCTAGTAA,0.351 E-score
2,GATATGTA,0.296 E-score
3,ACTCACTA,0.177 E-score
4,CCTAATTA,0.228 E-score
5,ACTATCAC,0.34 E-score
6,ACCTAGGG,-0.142 E-score
7,TAAATTCA,0.217 E-score
8,GCAGAAAC,-0.0153 E-score
9,CAGTAGTA,0.343 E-score
10,TCCGGTAA,0.0305 E-score
11,ACACGTGC,-0.0468 E-score
12,GTATAAAC,0.16 E-score
13,AATAGCTA,0.358 E-score
14,CGTAGAAA,0.359 E-score
15,GCATGCTA,0.111 E-score
16,AAAAGCGC,-0.0281 E-score
17,CAGATTAG,0.083 E-score
18,TTAGCTAA,0.129 E-score
19,CAATATAC,0.34 E-score
20,AGTTAAGC,-0.0477 E-score
21,GATAATTA,0.223 E-score
22,AATTCTAC,0.435 E-score
23,AATTCTAA,0.252 E-score
24,TAGTAGGA,0.209 E-score
25,ACAGGAGT,0.0409 E-score

row,Sequence,binding signal
1,ACATGCTA,0.365 E-score
2,TGTATACA,0.351 E-score
3,ATTGATCG,0.0726 E-score
4,AGCTTACG,-0.0197 E-score
5,CCAAAATA,0.164 E-score
6,CGGCCAAC,-0.111 E-score
7,AACAACTA,0.292 E-score
8,AATTTACC,0.296 E-score
9,AGGCTCGA,-0.0603 E-score
10,AAATTATG,0.215 E-score
11,GTATTTGA,0.0869 E-score
12,ATAGTATA,0.278 E-score
13,GATAAATA,0.313 E-score
14,AGCTACAT,0.364 E-score
15,AATGTAGC,0.221 E-score
16,AGACCGTC,-0.193 E-score
17,AAATTCGT,0.226 E-score
18,AATCTTCG,0.0665 E-score
19,ATTAACCG,0.0492 E-score
20,TGTACTAA,0.0689 E-score
21,ATAGTATG,0.359 E-score
22,AACCTCAC,-0.146 E-score
23,AATTTTAC,0.355 E-score
24,ACGTATAC,0.232 E-score
25,ACTGCCAC,-0.0928 E-score

row,Sequence,binding signal
1,ATTTACTC,0.0747 E-score
2,ATAAAATA,0.426 E-score
3,ACTAATCG,0.0113 E-score
4,GGATAGAA,0.171 E-score
5,CAAACTAC,0.43 E-score
6,TATATAGA,0.404 E-score
7,CTCACTCA,0.0449 E-score
8,GCTAGTAC,0.181 E-score
9,AAGTACAG,0.272 E-score
10,ACTAAAAT,0.406 E-score
11,ACCGATAG,0.0776 E-score
12,ATACGATC,0.0843 E-score
13,CAGCTACA,0.0906 E-score
14,AACTATCA,0.417 E-score
15,TACTACTA,0.428 E-score
16,CATGGAGA,0.0828 E-score
17,TATGTACA,0.378 E-score
18,CCTATCTC,0.168 E-score
19,GAATACTA,0.295 E-score
20,CAAATTAG,0.21 E-score
21,AGCCCTAT,-0.0484 E-score
22,AGTACTTG,0.297 E-score
23,GAACTCGC,-0.0505 E-score
24,CTAATATC,0.255 E-score
25,CAATCTAC,0.365 E-score

row,Sequence,binding signal
1,GAAGTTAA,0.277 E-score
2,GATATAGA,0.228 E-score
3,AATACTAG,0.341 E-score
4,CGTATGGA,0.128 E-score
5,ATTACCTA,0.382 E-score
6,ACCGATCC,-0.198 E-score
7,ACTAATTG,0.184 E-score
8,ACTACTAC,0.4 E-score
9,CGTTCCAC,-0.021 E-score
10,GCGTACTA,0.082 E-score
11,ATACGGTG,0.0458 E-score
12,AGTATATA,0.451 E-score
13,TACTTCGA,0.332 E-score
14,CATGGTCA,-0.1 E-score
15,AGTATATG,0.264 E-score
16,ACAGTAAC,0.293 E-score
17,ACCTACAA,0.265 E-score
18,CTACGGTA,0.175 E-score
19,GTATTAAA,0.109 E-score
20,AGGCGTGC,-0.13 E-score
21,CTACTGAA,0.0898 E-score
22,AAACTAGG,0.252 E-score
23,GTTAAGTA,0.191 E-score
24,ATTTACAC,0.23 E-score

# Source: paper PMC6212790, “How bacterial xenogeneic silencer rok distinguishes foreign from self DNA in its resident genome”
